This passage reports Potency results from PubChem BioAssay AID686979 (National Center for Advancing Translational Sciences (NCATS), 2013).

Molecules are shown by their SMILES. Screen size: about 420,000 compounds; about 50,000 (12%) were called active. A call without a number means that no potency is given here. Not shown: some 26% with an inconclusive outcome. Calls follow the shape of the dose curve; as a rule, active = well fitted inhibition curve with a large enough effect; inconclusive = small, poorly fitted or top-dose-only effect; inactive = flat fitted curve, though single readings scatter. Many of the other results were omitted from the sample, so actives are more common in it than they were.
Potency is read from the fitted curve at half-maximal effect.

The assay is described as follows: qHTS for Inhibitors of human tyrosyl-DNA phosphodiesterase 1 (TDP1): qHTS in cells in presence of CPT. Also: nearly all actives have a fitted effect of over 55% in size. To be noted: chicken DT40 Tdp1-/-;hTDP1 cells + 20 nM CPT, ATP luminescence, 48 h; series mostly up to 46.2 µM. A digest of the protocol: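 Chicken DT40 Tdp1-/- cells stably complemented with human TDP1 were seeded at 400 cells/well in medium containing 20 nM camptothecin, exposed to pin-transferred compounds, and grown at 37 °C for at least 48 hr. Viability was read as ATP luminescence.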
As to `Cc1ccc(S(=O)(=O)N2CCN(C(=O)N3CCOCC3)CC2)c(C)c1`, the Potency entry was “inactive”.

With `CCc1nn(CC(=O)Nc2cc(C)cc(C)c2)c(=O)c2cc3sccc3n12`, the Potency is 4.11 µM (active).

`[O-][n+]1ccc(OCc2ccccc2)cc1`: the Potency entry was “inactive”.

In the case of `Cc1sc2nc(COC(=O)C(NC(=O)c3ccc(Cl)cc3Cl)C(C)C)[nH]c(=O)c2c1C` (stereo not drawn), the Potency entry is “inactive”.

Consider `CC(=O)Nc1ccc(S(=O)(=O)NCCC(=O)N2CCN(c3ccccc3Cl)CC2)cc1`, for which the Potency was 20.6 µM (active).

As for `COc1cccc(CN(C)CC(=O)Nc2ccccc2C(=O)Nc2ccccc2)c1`, the Potency result is “inactive”.

In the case of `Cn1ccnc1SCC(=O)Nc1ccc2c(c1)OCCO2`, the Potency entry is “inactive”.

On to `COC(=O)c1ccc(NC(=O)CSc2nnc(C3CC3)n2C)cc1`, for which the Potency result was “inactive”.

With `O=c1[nH]c(CN2CCOCC2)nc2cc(Cl)ccc12`, the Potency entry is “inactive”.

In the case of `COc1ccc(Nc2nnc(C)c3ccccc23)cc1`, the Potency entry was “inactive”.

As to `CC(C)c1ccc(C2C(C(=O)c3ccco3)=C(O)C(=O)N2CC2CCCO2)cc1` (stereo not drawn), the Potency was 20.6 µM (active).

With `O=C(Nc1ccccc1N1CCOCC1)c1ccncc1`, the Potency result is “inactive”.

Turning to `COc1ccccc1NC(=O)C(CC(=O)O)Cc1cc(C)cc(C)c1` (stereo not drawn), the Potency entry was “inactive”.

Consider `Cc1c(NC(=O)C(C)OC(=O)c2ccccc2O)c(=O)n(-c2ccccc2)n1C` (stereo not drawn), for which the Potency result is “inactive”.

Turning to `CNC(=S)NNC(=O)c1sccc1OCc1ccccc1`, the Potency entry is “inactive”.

Regarding `Cc1nn(C)cc1N1C(=O)c2cccc3c(N)ccc(c23)C1=O`, the Potency result is “inactive”.

On to `COc1cc(C(=O)Nc2ccc(OCc3cc(=O)n4ccc(C)cc4n3)cc2)cc(OC)c1OC`, for which the Potency result is “inactive”.

Consider `CCOc1ccc(N(CC(=O)NCCc2ccc(F)cc2)S(=O)(=O)c2ccccc2)cc1`, for which the Potency was 20.6 µM (active).

For `CSc1nc2ccccc2c(=O)n1Cc1ccc(F)cc1`, the Potency result is “inactive”.

Regarding `COc1ccc(C(CNC(=O)c2ccc(S(=O)(=O)Nc3ccccc3F)cc2)N(C)C)cc1` (stereo not drawn), the Potency entry was “inactive”.

For the compound `COc1ccc(OC)c(NC(=O)C2CCN(S(=O)(=O)c3ccc(C)cc3)CC2)c1`, the Potency entry is “inactive”.

`CC(C)N(C(=O)[C@H]1C[C@H](CC(=O)NC(C)(C)C)C(=O)N2CCc3c([nH]c4ccc(Cl)cc34)[C@]12C)C(C)C`: the Potency was 7.31 µM (active).

As for `CCCNC(=O)C1(C)CCN(C(=O)c2ccccc2OC(F)(F)F)C1` (stereo not drawn), the Potency entry is “inactive”.

For `CCC(=O)N1CCc2cc(S(=O)(=O)NC(C(=O)N3CCc4ccccc4C3)C(C)C)ccc21` (stereo not drawn), the Potency result was “inactive”.

With `COc1ccc(C2c3ccc(O)cc3Oc3ncn(CCCO)c(=N)c32)cc1OC` (stereo not drawn), the Potency result is “inactive”.

`C[C@@H]1CN([C@H](C)CO)C(=O)CCCn2cc(nn2)CO[C@H]1CN(C)S(C)(=O)=O`: the Potency result is “inactive”.

In the case of `Cc1ccc(N2CCN(c3ccc([N+](=O)[O-])cn3)CC2)c(C)c1`, the Potency entry is “inactive”.

For the compound `CCc1[nH]nc(C(=O)N2CCCC(CNS(=O)(=O)c3cccs3)C2)c1C` (stereo not drawn), the Potency result is “inactive”.
